Measurements reported in the supplement of paper PMC11732987, “Enantioselective OTUD7B fragment discovery through chemoproteomics screening and high-throughput optimisation” (Communications Chemistry, 2025).

What follows are molecules tested against COPS5 (UniProt Q92905) (assay: log2 ratio of Biotin-Ahx-Ub-VS probe labelling (fragment/DMSO); higher = less target engagement (more negative = stronger competition), active = hit call of the paper (q ≤ 0.05, log2 ratio ≤ -1)). Conditions: compound concentration: 200 uM; treatment time: 3 h.
Protocol: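 Competitive ABPP in HEK293T cell lysate. Lysates were treated with each chloroacetamide fragment at 200 µM for 3 h, then with Biotin-Ahx-Ub-VS (0.5 µM, 1 h), NeutrAvidin-enriched and analysed by diaPASEF LC-MS/MS. Protein LFQ was median-normalised; average log2 ratio is fragment/DMSO from an unpaired t-test (n=3 treated, n=44 DMSO). Hits: q ≤ 0.05, log2 ratio ≤ -1, unique peptides ≥ 2.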

Sequence of COPS5 (Q92905 whole entry, looked up, the tested form may be a part): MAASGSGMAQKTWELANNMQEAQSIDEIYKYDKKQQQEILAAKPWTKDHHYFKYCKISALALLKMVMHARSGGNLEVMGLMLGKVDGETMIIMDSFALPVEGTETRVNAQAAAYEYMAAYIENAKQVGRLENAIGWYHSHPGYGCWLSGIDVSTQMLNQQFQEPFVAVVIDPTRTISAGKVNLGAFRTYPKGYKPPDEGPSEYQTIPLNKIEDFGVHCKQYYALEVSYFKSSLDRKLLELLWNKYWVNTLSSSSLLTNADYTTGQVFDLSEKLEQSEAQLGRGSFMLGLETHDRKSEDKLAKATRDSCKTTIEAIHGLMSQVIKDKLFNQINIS

log2 ratio of Biotin-Ahx-Ub-VS probe labelling, inactive:
O=C(CCl)Nc1ccccc1C(F)(F)F 0.00522
Cc1ccn2cc(CNC(=O)CCl)nc2c1.Cl 0.326
O=C(CCl)Nc1cccc(NC(=O)c2ccccc2)c1 -0.238
O=C(CCl)NC1CCC(C(F)(F)F)CC1 (stereo not given) -0.114
COc1ccc(Cl)cc1NC(=O)CCl -0.0284
O=C(CCl)N1CCC(O)(Cc2ccc(F)cc2)C1 (stereo not given) 0.0199
CC(=O)C1CCCCN1C(=O)CCl (stereo not given) -0.141
O=C(CCl)Nc1ccc(Cl)c(F)c1 0.155
CC(NC(=O)CCl)c1cccc(Cl)c1 (stereo not given) -0.0887
C[C@@H](NC(=O)CCl)c1cccc(C#N)c1 -0.193
Cl.Cn1ncc2c1CC(NC(=O)CCl)CC2 (stereo not given) -0.0206
Cl.O=C(CCl)N1CCn2ncc(O)c2C1 0.242
Cc1ncc2c(n1)CCN(C(=O)CCl)C2 0.163
CN(C(=O)CCl)c1nc2ccccc2s1 -0.0311
Cc1nc(CC2CCN(C(=O)CCl)CC2)no1 0.22
CC(NC(=O)CCl)c1cccc2ccccc12 (stereo not given) 0.127
Cl.O=C(CCl)N1CC(c2ccc(Br)cn2)C1 -0.0867
NC(=O)C1CCCCN1C(=O)CCl (stereo not given) 0.234
N#Cc1ccc(Cl)cc1NC(=O)CCl 0.289
CN(C)C(=O)c1ccc(NC(=O)CCl)cc1 0.125
O=C(CCl)N1CCC(C(O)c2ccc(F)cc2)CC1 (stereo not given) -0.113
CN1c2ccccc2C(NC(=O)CCl)CS1(=O)=O (stereo not given) 0.318
O=C(CCl)N1CCN(C(=O)N2CCCCC2)CC1 -0.16
O=C(CCl)Nc1cccc2ncccc12 0.251
Cc1nc(CNC(=O)CCl)c2ccccn12.Cl -0.109
O=C(CCl)NCCc1cccc2ccccc12 -0.0396
CC(O)CC1CCN(C(=O)CCl)CC1 (stereo not given) -0.25
O=C(CCl)N1CCCN(C(=O)c2ccc(Cl)cc2)CC1 0.0384
Cc1ccc(CNC(=O)CCl)nc1C.Cl 0.0421
O=C(CCl)Nc1ccc(F)cc1F -0.115
O=C(CCl)NC1CCOc2ccccc21 (stereo not given) -0.296
CCC(NC(=O)CCl)c1ccc(Cl)cc1 (stereo not given) 0.193
Cl.O=C(CCl)N1CCC(n2nc3ccccc3n2)CC1 -0.532
CC1CN(c2ccc(NC(=O)CCl)cc2)CC(C)O1 (stereo not given) 0.159
Cc1n[nH]c(=O)c2c(NC(=O)CCl)oc(C)c12 0.0565
O=C(CCl)NCc1cccc(F)c1 0.17
Cc1cc(Cl)ccc1NC(=O)CCl -0.176
O=C(CCl)Nc1ccc2c(c1)OC(F)(F)O2 -0.156
O=C(CCl)N1CCC(OCc2ccccc2F)CC1 -0.148
O=C(CCl)N1CCN2C(=O)CCC2C1 (stereo not given) 0.141
